Assay results: PubChem BioAssay (NCATS)
Results filed as inconclusive are left out. The source made the active and inactive calls. Unless noted, calls follow the shape of the dose curve; as a rule, active = well fitted curve in the direction sought with a large enough effect; inconclusive = small, poorly fitted or top-dose-only effect, or another doubt; inactive = no such curve, though single readings can be large; an effect the other way counts as inactive or inconclusive.

How the values were obtained:
[1] = target: Guanine nucleotide-binding protein G(i) subunit alpha-1 (Homo sapiens) (UniProt P63096); assay: qHTS Assay for Inhibitors of RGS12 GoLoco Motif Activity (Green Fluorophore) (AID 879);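 also: negative values mean loss of peptide binding seen as reduced polarization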
Summary of the method: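 Fluorescence polarization assay: 50 nM Gαi1 with 10 nM FITC-labeled RGS12 GoLoco peptide in 10 mM Tris pH 7.5, 150 mM NaCl, 0.1 mM GDP, 0.05% NP40, 10 min at room temperature with compound.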

[2] = Confirmation and Secondary Assay for Modulators of Hemoglobin Beta Chain Splicing at IVS2 654 locus (AID 910);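 also: HeLa cells stably carrying EGFP split by mutant beta-globin IVS2-654 intron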;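 also: potency is read from the fitted curve at half-maximal effect; potency of activators that raise GFP signal by restoring correct splicing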
Summary of the method: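 HeLa cells stably expressing EGFP interrupted by β-globin IVS2-654 intron, seeded overnight in Opti-MEM/2% FCS, then treated 2 days at 37 °C. Restored splicing read as total peak GFP intensity per well by laser scanning cytometry (488 nm excitation, 500–520 nm emission); 500 nM antisense PNA as control.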

[3] = qHTS Assay for Identification of Small Molecule Agonists for Thrombopoietin (TPO) Signaling Pathway (AID 917)
Summary of the method: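 IL-3-dependent murine pro-B Ba/F3 cells, stably transfected with human TPO receptor and GpIIb-promoter luciferase, are incubated 24 hrs at 37 C with test compound and 26 pM TPO; luciferase signal is read after 10 min at room temperature.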

[4] = Confirmation and Secondary Assay for Modulators of Hemoglobin Beta Chain Splicing at IVS2 705 locus (AID 930);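 also: HeLa cells stably expressing the EGFP-705 splicing reporter; GFP fluorescence per well restored by corrected splicing of the IVS2-705 intron in EGFP; series mostly up to about 46 µM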
Summary of the method: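 Assay measures total GFP intensity per well in HeLa EGFP-705 cells after 2 days with compound; mis-splicing normally truncates EGFP, so fluorescence indicates corrected splicing.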

[5] = target: Pyruvate kinase (Leishmania mexicana) (UniProt Q27686); assay: qHTS Validation Assay for Inhibitors of Leishmania Mexicana Pyruvate Kinase (AID 945)
Summary of the method: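 Pyruvate kinase activity of E451W LmPYK (0.2 nM) was followed as ATP output after 1 h at room temperature with 0.5 mM PEP and 0.1 mM ADP, detected by PKLight luminescence.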

[6] = target: Cytochrome P450 3A4 (Homo sapiens) (UniProt P08684); assay: qHTS Assay for Activators of Cytochrome P450 3A4 (AID 885); also: nearly all actives have a fitted effect of over 65% in size; also: potency is read from the fitted curve at half-maximal effect
Summary of the method: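 20nM CYP3A4 + 25uM Luciferin-PPXE (=KM), 200mM KPO4; cpd 10 min RT; NADPH regen, 60 min RT; stop w/ detection buffer, 20 min; luminescence. Normalized to 57 uM ketoconazole.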

[7] = target: Pyruvate kinase PKM (Homo sapiens) (UniProt P14618); assay: qHTS Assay for Activators of Human Muscle Pyruvate Kinase (AID 954; active = well fitted curve in the direction sought with a large enough effect, not every such curve was filed as active)
Summary of the method: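 Luminescence from a luciferase ATP-detection/stop reagent reported PKM2 activity. Reactions contained 0.1 nM purified human enzyme, 0.5 mM PEP, 0.1 mM ADP and 7 mM MgCl2 at pH 7.2, run 1 h at RT.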

[8] = target: Muscarinic acetylcholine receptor M1 (Rattus norvegicus) (UniProt P08482); assay: qHTS Assay for Antagonists of Acetylcholine Muscarinic M1 Receptor: Measurement of IP-One Response (AID 944); also: nearly all actives have a fitted effect of over 75% in size
Summary of the method: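 CHO cells expressing rat M1 receptor, recovered overnight, were pre-incubated 10 min with compound, then stimulated 30 min with carbachol at EC80 (200 nM) in LiCl-containing buffer, pH 7.4. IP1 accumulation was read by HTRF (620/665 nm).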

[9] = qHTS Assay for Identification of Small Molecule Antagonists for NFkB Signaling Pathway (AID 895; active = well fitted inhibition curve with a large enough effect in the signal ratio, with a control signal flat, not every such curve was filed as active; the % refers to the signal ratio)
Summary of the method: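 ME-180 NFkB-bla cells (beta-lactamase under NFkB response element), plated overnight, treated with compound then 10 pM TNF alpha (about EC50) for 5 hrs at 37 C. LiveBLAzer FRET read at 460/530 nm emission, 405 nm excitation.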

[10] = target: Cytochrome P450 2C9 (Homo sapiens) (UniProt P11712); assay: qHTS Assay for Inhibitors and Substrates of Cytochrome P450 2C9 (AID 883); also: nearly all actives have a fitted effect of over 60% in size
Summary of the method: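 10nM CYP2C9 + 100uM Luciferin-H (=KM), 25mM KPO4; cpd 10 min 37C; NADPH regen, 60 min 37C; stop/detect with P450 Glo-Buffer 20 min; luminescence. Norm. to 57uM sulphaphenazole as full inhibition.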

[11] = target: Cytochrome P450 3A4 (Homo sapiens) (UniProt P08684); assay: qHTS Assay for Inhibitors and Substrates of Cytochrome P450 3A4 (AID 884); also: series mostly up to about 57 µM; nearly all actives have a fitted effect of over 50% in size
Summary of the method: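 20 nM human CYP3A4 with 25 uM Luciferin-PPXE (at KM) in 200 mM KPO4, preincubated 10 min with compound; NADPH regeneration started a 60 min RT reaction. Luciferin detected by luminescence, normalized to 57 uM ketoconazole as full inhibition.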

[12] = target: Cytochrome P450 2D6 (Homo sapiens) (UniProt P10635); assay: qHTS Assay for Inhibitors and Substrates of Cytochrome P450 2D6 (AID 891);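 also: luciferin methyl ether substrate demethylated by CYP2D6 with NADPH regeneration; nearly all actives have a fitted effect of over 60% in size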
Summary of the method: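 Human CYP2D6 (5 nM) with 30 uM Luciferin-ME EGE (at Km) in 100 mM KPO4, compound preincubated 10 min, then NADPH regeneration system for 60 min at room temperature. Luciferin read by luminescence; normalized to 1.43 uM quinidine.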

[13] = target: Muscarinic acetylcholine receptor M1 (Rattus norvegicus) (UniProt P08482); assay: qHTS Assay for Antagonists of Acetylcholine Muscarinic M1 Receptor: Kinetic Measurement of Intracellular Calcium Response (AID 943);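 also: Fluo-4 calcium signal as peak divided by basal fluorescence over 4 min; series mostly up to about 35 µM; nearly all actives have a fitted effect of over 75% in size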
Summary of the method: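 CHO cells stably expressing rat M1 were loaded with no-wash Fluo-4 dye for 1 h at 37C, pre-incubated 10 min with compound, then challenged with EC80 carbachol (100 nM final); kinetic calcium read 4 min, peak/basal ratio.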

[14] = MultiTox-Fluor Cytotoxicity Assay - LYMP1-001 - Dead Cells (AID 946)
Summary of the method: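 AC50 from Hill fit of concentration-response; data normalized to DMSO (basal) and 15 uM tetraoctylammonium bromide (100%). LYMP1-001 lymphoblastoid cells, 2500/well, 16 hr compound at 37 C; dead-cell protease fluorescence, Ex/Em 485/520.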

[15] = MultiTox-Fluor Cytotoxicity Assay - LYMP1-001 - Live Cells (AID 947)
[16] = MultiTox-Fluor Cytotoxicity Assay - LYMP1-002 - Live Cells (AID 955)
Summary of the method: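 Human lymphoblastoid LYMP1-002 cells, 2500/well in complete medium, rested 5 hr at 37 C, then exposed to compounds for 16 hr at 37 C. Live-cell protease cleavage of GF-AFC read by fluorescence (Ex/Em 405/510) after 60 min at room temperature; AC50 from Hill fits.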

[17] = qHTS Assay for Identification of Small Molecule Antagonists for Thrombopoietin (TPO) Signaling Pathway (AID 918); details: TPO-dependent cell signaling reporter, antagonist mode; also: potency is read from the fitted curve at half-maximal effect; nearly all actives have a fitted effect of over 60% in size
Summary of the method: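 Murine Ba/F3 cells stably expressing human TPO receptor and a Glycoprotein IIb promoter–luciferase reporter were IL-3-starved overnight, treated with compounds plus TPO (26 pM final, its EC50) for 24 hrs at 37 C, then read by luminescence.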

Measured: Potency

Pyruvate kinase PKM (Homo sapiens), sequence (P14618 whole entry, looked up): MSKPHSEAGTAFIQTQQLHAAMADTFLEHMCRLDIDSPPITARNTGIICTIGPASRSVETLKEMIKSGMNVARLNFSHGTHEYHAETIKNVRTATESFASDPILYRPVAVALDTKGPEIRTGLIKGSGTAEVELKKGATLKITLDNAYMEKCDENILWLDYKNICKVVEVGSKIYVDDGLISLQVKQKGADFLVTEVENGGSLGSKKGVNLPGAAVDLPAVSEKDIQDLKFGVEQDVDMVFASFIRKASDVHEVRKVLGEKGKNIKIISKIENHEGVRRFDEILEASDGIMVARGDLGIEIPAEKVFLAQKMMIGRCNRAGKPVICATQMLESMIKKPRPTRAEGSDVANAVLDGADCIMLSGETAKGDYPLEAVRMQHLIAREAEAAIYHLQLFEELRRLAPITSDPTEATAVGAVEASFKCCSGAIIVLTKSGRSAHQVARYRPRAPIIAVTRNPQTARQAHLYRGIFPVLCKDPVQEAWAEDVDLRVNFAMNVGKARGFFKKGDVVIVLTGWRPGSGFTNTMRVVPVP
Guanine nucleotide-binding protein G(i) subunit alpha-1 (Homo sapiens), sequence (P63096 whole entry, looked up): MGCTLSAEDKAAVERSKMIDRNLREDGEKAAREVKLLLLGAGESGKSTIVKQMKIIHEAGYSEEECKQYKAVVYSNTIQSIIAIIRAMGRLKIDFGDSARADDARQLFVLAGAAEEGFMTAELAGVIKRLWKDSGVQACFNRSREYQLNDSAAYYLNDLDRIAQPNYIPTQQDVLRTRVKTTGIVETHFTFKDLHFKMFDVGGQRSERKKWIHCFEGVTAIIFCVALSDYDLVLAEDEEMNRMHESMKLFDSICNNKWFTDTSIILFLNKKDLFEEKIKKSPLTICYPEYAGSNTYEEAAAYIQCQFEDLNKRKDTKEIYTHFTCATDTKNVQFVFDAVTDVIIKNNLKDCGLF
Pyruvate kinase (Leishmania mexicana), sequence (Q27686 2-499 E452W): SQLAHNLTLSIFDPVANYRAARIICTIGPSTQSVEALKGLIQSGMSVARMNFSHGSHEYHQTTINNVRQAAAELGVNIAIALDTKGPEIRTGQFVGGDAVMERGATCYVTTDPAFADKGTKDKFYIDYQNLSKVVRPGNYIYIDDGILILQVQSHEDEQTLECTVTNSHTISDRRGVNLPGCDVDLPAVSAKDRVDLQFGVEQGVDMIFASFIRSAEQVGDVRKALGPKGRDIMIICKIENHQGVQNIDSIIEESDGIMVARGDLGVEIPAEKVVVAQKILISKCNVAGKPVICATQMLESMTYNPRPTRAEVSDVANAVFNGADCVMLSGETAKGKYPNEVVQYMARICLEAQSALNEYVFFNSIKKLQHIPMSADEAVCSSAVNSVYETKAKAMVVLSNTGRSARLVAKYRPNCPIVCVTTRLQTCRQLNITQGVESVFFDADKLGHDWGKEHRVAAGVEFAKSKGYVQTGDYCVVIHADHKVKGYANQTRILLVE
Muscarinic acetylcholine receptor M1 (Rattus norvegicus), sequence (P08482 whole entry, looked up): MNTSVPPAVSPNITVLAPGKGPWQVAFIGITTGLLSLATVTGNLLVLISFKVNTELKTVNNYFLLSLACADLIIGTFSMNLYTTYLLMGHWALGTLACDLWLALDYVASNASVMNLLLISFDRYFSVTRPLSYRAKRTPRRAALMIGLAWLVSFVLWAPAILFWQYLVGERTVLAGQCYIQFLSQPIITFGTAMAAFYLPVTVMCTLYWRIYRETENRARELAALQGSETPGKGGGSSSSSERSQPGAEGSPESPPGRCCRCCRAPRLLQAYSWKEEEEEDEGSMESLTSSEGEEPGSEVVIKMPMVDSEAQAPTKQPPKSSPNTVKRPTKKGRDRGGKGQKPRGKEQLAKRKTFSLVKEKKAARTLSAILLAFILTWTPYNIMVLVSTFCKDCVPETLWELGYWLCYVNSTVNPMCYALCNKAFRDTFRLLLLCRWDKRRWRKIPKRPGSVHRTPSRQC
Cytochrome P450 3A4 (Homo sapiens), sequence (P08684 whole entry, looked up): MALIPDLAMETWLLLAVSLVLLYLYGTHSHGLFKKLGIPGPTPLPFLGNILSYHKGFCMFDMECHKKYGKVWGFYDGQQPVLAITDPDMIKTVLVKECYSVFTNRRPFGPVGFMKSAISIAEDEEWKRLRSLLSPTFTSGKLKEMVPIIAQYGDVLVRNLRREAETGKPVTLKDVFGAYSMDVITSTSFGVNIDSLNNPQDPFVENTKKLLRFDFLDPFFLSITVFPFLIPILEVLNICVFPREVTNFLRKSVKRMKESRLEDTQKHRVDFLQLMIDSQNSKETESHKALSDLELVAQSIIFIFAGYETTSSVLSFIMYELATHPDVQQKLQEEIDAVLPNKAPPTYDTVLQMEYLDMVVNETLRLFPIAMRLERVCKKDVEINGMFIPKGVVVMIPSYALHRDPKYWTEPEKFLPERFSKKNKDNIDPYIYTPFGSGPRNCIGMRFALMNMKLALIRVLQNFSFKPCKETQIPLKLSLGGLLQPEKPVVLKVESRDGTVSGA
Cytochrome P450 2C9 (Homo sapiens), sequence (P11712 whole entry, looked up): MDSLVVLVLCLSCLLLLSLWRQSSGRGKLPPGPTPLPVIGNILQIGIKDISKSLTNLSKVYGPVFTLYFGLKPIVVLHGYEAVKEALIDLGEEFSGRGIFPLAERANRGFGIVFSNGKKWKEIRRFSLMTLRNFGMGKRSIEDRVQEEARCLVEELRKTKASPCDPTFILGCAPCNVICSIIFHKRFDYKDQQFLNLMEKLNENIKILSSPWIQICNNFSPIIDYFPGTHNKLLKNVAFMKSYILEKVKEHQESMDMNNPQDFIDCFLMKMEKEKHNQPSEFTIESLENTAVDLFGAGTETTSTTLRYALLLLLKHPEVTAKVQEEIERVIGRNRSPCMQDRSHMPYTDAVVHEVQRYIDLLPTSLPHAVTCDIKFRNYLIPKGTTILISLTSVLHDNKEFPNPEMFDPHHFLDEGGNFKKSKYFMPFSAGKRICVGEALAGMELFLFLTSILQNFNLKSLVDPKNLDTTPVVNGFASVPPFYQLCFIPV
Cytochrome P450 2D6 (Homo sapiens), sequence (P10635 whole entry, looked up): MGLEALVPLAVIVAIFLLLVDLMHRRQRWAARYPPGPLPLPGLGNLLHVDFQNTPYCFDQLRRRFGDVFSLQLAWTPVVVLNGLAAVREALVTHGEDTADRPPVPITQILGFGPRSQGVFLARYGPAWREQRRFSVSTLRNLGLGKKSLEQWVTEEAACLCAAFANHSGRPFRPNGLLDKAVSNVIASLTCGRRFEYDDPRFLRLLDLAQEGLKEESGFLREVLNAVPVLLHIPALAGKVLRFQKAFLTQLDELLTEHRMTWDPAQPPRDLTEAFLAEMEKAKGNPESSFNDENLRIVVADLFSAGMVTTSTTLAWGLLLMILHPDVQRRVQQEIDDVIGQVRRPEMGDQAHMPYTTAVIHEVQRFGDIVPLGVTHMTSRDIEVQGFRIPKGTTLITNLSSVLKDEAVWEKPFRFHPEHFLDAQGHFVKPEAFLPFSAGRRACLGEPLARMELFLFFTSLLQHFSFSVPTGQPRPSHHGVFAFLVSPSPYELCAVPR

CN1CCN(C2=Nc3cc(Cl)ccc3Nc3ccccc32)CC1
inactive: [1] | [2] | [3] | [4] | [5]

Cc1ccccc1N1C(=O)c2cc(S(N)(=O)=O)c(Cl)cc2NC1C (stereo not drawn)
inactive: [1] | [6] | [2] | [3] | [4] | [5]

CN(C)C(=O)C(CCN1CCC(O)(c2ccc(Cl)cc2)CC1)(c1ccccc1)c1ccccc1
inactive: [1] | [2] | [4] | [5] | [7]

CCCCc1oc2ccccc2c1C(=O)c1cc(I)c(OCCN(CC)CC)c(I)c1
inactive: [1] | [2] | [4] | [8] | [5]

OCCN1CCN(CCCN2c3ccccc3Sc3ccc(C(F)(F)F)cc32)CC1
inactive: [1] | [2] | [4] | [5]

Cn1cnc2c1c(=O)[nH]c(=O)n2C
inactive: [1] | [9] | [2] | [3] | [4] | [8] | [5] | [7]

Nc1nc2c(ncn2COC(CO)CO)c(=O)[nH]1
inactive: [1] | [3] | [5]

CCOC(=O)c1ncn2c1CN(C)C(=O)c1cc(F)ccc1-2
inactive: [10] | [11] | [12] | [3] | [5]

CCCNCC(O)COc1ccccc1C(=O)CCc1ccccc1 (stereo not drawn)
inactive: [2] | [4]

CN1CCN2c3ccccc3Cc3ccccc3C2C1 (stereo not drawn)
inactive: [6] | [2] | [4]

COc1ccccc1OCC(O)CN1CCN(CC(=O)Nc2c(C)cccc2C)CC1 (stereo not drawn)
inactive: [2] | [4]

CC1COc2c(N3CCN(C)CC3)c(F)cc3c(=O)c(C(=O)O)cn1c23 (stereo not drawn)
inactive: [2] | [4]

COc1cc2nc(N3CCN(C(=O)c4ccco4)CC3)nc(N)c2cc1OC
active: [6] 12.6 µM
inactive: [10] | [11] | [12]

CCOC(=O)Nc1ccc(NCc2ccc(F)cc2)nc1N
inactive: [1] | [3] | [13] | [8] | [5] | [7]

CN(C)C(=N)N=C(N)N
inactive: [2] | [4]

COc1ccccc1OCCNCC(O)COc1cccc2[nH]c3ccccc3c12 (stereo not drawn)
inactive: [2] | [4]

CC(=O)OCC(CCn1cnc2cnc(N)nc21)COC(C)=O
inactive: [11] | [2] | [4]

CC12CC3CC(C)(C1)CC(N)(C3)C2
inactive: [11] | [2] | [4]

CCN1CCCC1CNC(=O)c1cc(S(=O)(=O)CC)c(N)cc1OC (stereo not drawn)
inactive: [11]

CC(COc1ccccc1)N(CCCl)Cc1ccccc1 (stereo not drawn)
inactive: [6] | [2] | [4] | [14] | [15] | [16]

Cc1cnc(C(=O)NCCc2ccc(S(=O)(=O)NC(=O)NC3CCCCC3)cc2)cn1
inactive: [1] | [3] | [5]

NC(CO)C(=O)NNCc1ccc(O)c(O)c1O (stereo not drawn)
inactive: [2] | [4]

NCCS(=O)(=O)O
inactive: [1] | [3] | [13] | [8] | [5] | [14] | [15] | [7] | [16]

CC(C(=O)O)c1cccc(C(=O)c2ccccc2)c1 (stereo not drawn)
inactive: [2] | [4]

CC(C)NCC(O)c1ccc(O)c(O)c1 (stereo not drawn)
inactive: [2] | [4] | [14] | [15] | [16]

O=C(c1ccc(OCCN2CCCCC2)cc1)c1c(-c2ccc(O)cc2)sc2cc(O)ccc12
inactive: [5]
active: [17] 15.8 µM

COc1cc2nc(N(C)CCCNC(=O)C3CCCO3)nc(N)c2cc1OC (stereo not drawn)
inactive: [11] | [2] | [4]

CC[C@@]1(O)C(=O)OCc2c1cc1n(c2=O)Cc2cc3c(CN(C)C)c(O)ccc3nc2-1
inactive: [11] | [4]
active: [2] 12.6 µM

CCC1(C)CC(=O)NC1=O (stereo not drawn)
inactive: [11] | [2] | [4]

Cc1ccc(-c2cc(C(F)(F)F)nn2-c2ccc(S(N)(=O)=O)cc2)cc1
inactive: [2] | [4] | [14] | [16]

O=C(CCCN1CCC(O)(c2ccc(Cl)cc2)CC1)c1ccc(F)cc1
inactive: [1] | [2] | [4] | [5] | [7]

Cc1cn([C@H]2C[C@H](N=[N+]=[N-])[C@@H](CO)O2)c(=O)[nH]c1=O
inactive: [14] | [15] | [16]

COc1ccc(CCN(C)CCCC(C#N)(c2ccc(OC)c(OC)c2)C(C)C)cc1OC (stereo not drawn)
inactive: [14] | [15] | [16]

CN(C)CCOC(c1ccccc1)c1ccccc1
inactive: [1] | [2] | [4] | [5] | [7]

CC[N+](CC)(CC)CCOc1cccc(OCC[N+](CC)(CC)CC)c1OCC[N+](CC)(CC)CC
inactive: [1] | [3] | [5] | [7]
